Measured values as given in PubChem BioAssay AID1347426 (Functional Genomics Laboratory (NCATS/FGL), 2020).
Among all 31,000 sequences or so, about 1,400 (4.5%) were called active. This is one part of a sample in which actives are shown more often than they occur. Unmarked numbers belong to inactive results.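 Rule for the calls: active = median seed-adjusted z-score above 1 or below -1; inactive = the rest.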

Assay: Novel Modifiers of Survival Motor Neuron (SMN) Protein: Gene Identification via Genome-wide siRNA Screen;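 note: luminescence tracks full-length SMN protein made from the SMN2 reporter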
Details: HEK293T SMN2-luciferase reporter, siRNA knockdown, 72 h; actives lie on both sides
In short: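 siRNA screen, 10418 genes ×3 siRNAs; 1 pmol/well, lipid reverse transfection into HEK293T SMN2-luc reporter line. 72 h, 37 °C, 5% CO2; ONE-Glo readout. Data: neg-ctrl normalized, log10, MAD; hit = MAD >1.0 or < -1.0.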

Row | Sequence | median seed-adjusted z-score
1 | GGAUUGAAAACAAACUCUATT against RET | -0.931
2 | GAUCCUAUCUUACUAACCATT against IL7R | 0
3 | GCUUGAGUAUAGAUAAAGATT against PAM | 0
4 | CAUUCUGUGGUGAAACAUUTT against SCLY | 0.00396
5 | GGAUGAGAACAUUAAAACATT against COQ3 | 0.426
6 | AAAUGGAUGAGUUGCAAUUTT against PITX1 | 0
7 | UGAGUUCUUUAGGACCGAATT against MFAP3L | 1.03 (active)
8 | GAGUUCCUCUUGGAUCUAATT against CASQ2 | 0.4
9 | CCUGCAGAAUAACCUGAUATT against OPTC | 0.0953
10 | GGAAGAUUGUCGCUCCUCATT against TFAP2C | 1.28 (active)
11 | CACUAAACGAGGAUUCCUATT against YWHAH | -0.125
12 | AAAUCUCAAUGGUCGCUAUTT against FCN3 | -0.112
13 | GCUUCUACCUUUACACGGATT against PDE1A | 0
14 | GCUUACAUAGCAAAUCUAATT against ST8SIA2 | 0.516
15 | UGACAUCCGUGACCUCUAATT against LHX9 | 0.157
16 | CAGACUUGCUUAAUAGUAATT against ZFP1 | 0.0391
17 | GGUCCAAAGGGAUCAGGAATT against EMR2 | 0.0569
18 | AAGUGGGAGUUACAUUAAATT against DLGAP2 | 0.295
19 | CGUCGAAUGUUUAAAGUCUTT against ITFG1 | -0.417
20 | GCUGGUUUAUUUAACUCGATT against E2F6 | -0.299
21 | GGAAAAUCAUCUUAUCAGATT against TEAD1 | 1.31 (active)
22 | AGACCUUCGUGGAAAAAUATT against CDC37 | 0
23 | GCAAGGAAGAAAUUUGUGATT against ERCC1 | -0.566

Row | Sequence | median seed-adjusted z-score
24 | GGAUGGCAGGGAUUCCGAATT against ZNF213 | 1.37 (active)
25 | GCCUUGAUCAAGUAACAGATT against PARD6B | 0.315
26 | CGAUUAGGACUGACAAUAATT against IFT57 | -1.1 (active)
27 | GGGAUGAUUCAGACAAACATT against ZC3HAV1 | 0.522
28 | CAAAGUAUCGGGUCAUCUATT against DMRTA1 | -0.162
29 | GCCUGUUCGAAAGCGCAAATT against UBR4 | 0.602
30 | CUACGAAUCUGUGAAUGAATT against ERH | -1.25 (active)
31 | ACUCAGUGGAGGUCACCAATT against EIF3F | -0.0214
32 | GCUCUUUGCCGUUUCUAAUTT against SLC29A2 | -0.0569
33 | GCAAGGAUCAGUUUCCGGATT against RHOC | -0.579
34 | GACCAGAUGUGGAUGUAAATT against MIB1 | 0
35 | CUACCGGGCUGACCUCAAATT against GPR153 | -1.08 (active)
36 | GGCUACCUGCAUUCACUGATT against SGK1 | -0.659
37 | GAACAUAUCAAGACCGGUUTT against MED30 | -2.06 (active)
38 | GGAAAAGGAACGGAAUAAATT against MLN | -0.422
39 | GGCGGAGUAUGGAAAGUUATT against UBE2H | 0
40 | GCCUCUUGCUAGGCAUAGCTT against CLDN15 | 0.973
41 | GGAUCAGUAUGGGCAAAGATT against CALB1 | 0.191
42 | GCUGUGAAAUUGUUUCGAATT against IREB2 | 0
43 | CGACUACCCAUACUCUCCATT against CDC34 | 0
44 | CAGUGAAGCUAUCAAGUUATT against PSMA8 | 0.407
45 | CAAUUCUUGUCAUUUGAAATT against SLC25A19 | -0.104
46 | CCUUCUAAUUCGCAAGGUATT against REL | -0.358

Row | Sequence | median seed-adjusted z-score
47 | CUAGCAACAUGGACAUAUUTT against STS | -0.392
48 | CACAAGAUAUCAGGAGAAATT against FCRL2 | -0.294
49 | CGUUUAACGUGGUGCUGUUTT against GPR32 | -1.2 (active)
50 | GCCUCCUUCUUUGACCGGATT against NACC1 | 1.59 (active)
51 | CCUUUACUACGUGUGCACATT against POLR2I | -3.27 (active)
52 | GGAUAUAGCUGGUGACCCATT against PCDH7 | 0.192
53 | CGAAAGGAGUCUUCACCAATT against PRDX6 | -0.0302
54 | GGAUGUAAGCCUGACCAUATT against ZNF784 | 0.291
55 | GCAAGUUGGAGAACGAGUATT against MED8 | -1.61 (active)
56 | GCACUCGAGUAAUUAGCAATT against DOCK10 | -0.201
57 | GAGCAAGACUUCUACGUGATT against SERPINA5 | -1.01 (active)
58 | GCACCUUCCCAACCAUCAATT against GPX2 | -0.21
59 | GAGUGGACAUUCUAAUCAATT against RDH13 | 0.208
60 | GGCCUAACCAUAUGCCUAUTT against SS18 | 0.34
61 | CAAUAUCUGCUGUUAGCAATT against SCARB2 | -0.244
62 | CCAUCUUGGUAAUGCCCAUTT against HTR1D | -0.155
63 | GGAUGGACUUUAUCCAGCATT against TM7SF4 | 0.0246
64 | GCUCAGCAUUGUCUGCAAATT against RNASE6 | 0.832
65 | GGCUUAACCUGGUGAUAAATT against GLUD1 | 0.156
66 | CGUGUGGACUUGACAAGCATT against OBSCN | -0.798
67 | GAUCUCAAAUCAGAGUUAATT against ANXA7 | 0.671
68 | GAUCCAUACUUGGAUGAUATT against PAIP1 | -0.0178
69 | GGCUACAACGUGACCAAGATT against FZD4 | 0.0695
